Inconclusive results are not listed. Calls of active or inactive are those of the source. Calls follow the shape of the dose curve; as a rule, active = well fitted curve in the direction sought with a large enough effect; inconclusive = small, poorly fitted or top-dose-only effect, or another doubt; inactive = no such curve, though single readings can be large; an effect the other way counts as inactive or inconclusive.
Tests used:
[1] = Quantitative High-Throughput drug screen in 47 multiple myeloma cell lines against the NCATS MIPE library collection: FR4_PLB cell viability assay (AID 1918924; also: nearly all actives have a fitted effect of over 35% in size; also: potency is read from the fitted curve at half-maximal effect)
Method in brief: (§1)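 Primary qHTS used for cherry-picking: cells at 500/well, library compounds for 48 h (37C, 5% CO2), luminescent ATP assay.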

[2] = Quantitative High-Throughput drug screen in 47 multiple myeloma cell lines against the NCATS MIPE library collection: Delta47_JCRB cell viability assay (AID 1918925; also: nearly all actives have a fitted effect of over 45% in size; also: potency is read from the fitted curve at half-maximal effect)
Method in brief: (§2)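 Relative luminescence from CellTiter-Glo served as the viability signal, referenced to DMSO-treated (100%) and cell-free medium (0%) controls. Treatment lasted 48 hours at 37C with 500 cells per well.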

[3] = Quantitative High-Throughput drug screen in 47 multiple myeloma cell lines against the NCATS MIPE library collection: ARP1_JJKsccF8 cell viability assay (AID 1918928; also: nearly all actives have a fitted effect of over 40% in size; also: potency is read from the fitted curve at half-maximal effect)
Method in brief: (§3)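 ATP readout (CellTiter-Glo), 48 h drug incubation, 37 °C/5% CO2, 500 cells per well; normalisation to DMSO (100%) and media-only (0%) controls.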

[4] = Quantitative High-Throughput drug screen in 47 multiple myeloma cell lines against the NCATS MIPE library collection: JJN3_DSMZ cell viability assay (AID 1918966; also: potency is read from the fitted curve at half-maximal effect; nearly all actives have a fitted effect of over 50% in size)
Method in brief: as §2

[5] = Quantitative High-Throughput drug screen in 47 multiple myeloma cell lines against the NCATS MIPE library collection: KMS12BM_JCRB cell viability assay (AID 1918971); also: nearly all actives have a fitted effect of over 35% in size; also: potency is read from the fitted curve at half-maximal effect
Method in brief: (§4)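 We plated 500 myeloma cells per well, pinned in MIPE 4.0 compounds, and incubated for 48 hours at 37C. ATP was then quantified with CellTiter-Glo, with DMSO and media-only wells defining 100% and 0%.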

[6] = Quantitative High-Throughput drug screen in 47 multiple myeloma cell lines against the NCATS MIPE library collection: AMO1_DSMZ cell viability assay (AID 1918927; also: potency is read from the fitted curve at half-maximal effect; nearly all actives have a fitted effect of over 30% in size)
Method in brief: as §2

[7] = Quantitative High-Throughput drug screen in 47 multiple myeloma cell lines against the NCATS MIPE library collection: ARD_JJKsccE7 cell viability assay (AID 1918929; also: potency is read from the fitted curve at half-maximal effect)
Method in brief: as §2

[8] = Quantitative High-Throughput drug screen in 47 multiple myeloma cell lines against the NCATS MIPE library collection: Karpas620_DSMZ cell viability assay (AID 1918959); also: nearly all actives have a fitted effect of over 30% in size
Method in brief: as §1

[9] = Quantitative High-Throughput drug screen in 47 multiple myeloma cell lines against the NCATS MIPE library collection: KMM1_JCRB cell viability assay (AID 1918960); also: potency is read from the fitted curve at half-maximal effect; nearly all actives have a fitted effect of over 30% in size
Method in brief: as §3

[10] = Quantitative High-Throughput drug screen in 47 multiple myeloma cell lines against the NCATS MIPE library collection: JIM3_ECACC cell viability assay (AID 1918963; also: nearly all actives have a fitted effect of over 35% in size; also: potency is read from the fitted curve at half-maximal effect)
Method in brief: as §1

[11] = Quantitative High-Throughput drug screen in 47 multiple myeloma cell lines against the NCATS MIPE library collection: INA6_PLB cell viability assay (AID 1918965; also: potency is read from the fitted curve at half-maximal effect; nearly all actives have a fitted effect of over 55% in size)
Method in brief: as §4

[12] = Quantitative High-Throughput drug screen in 47 multiple myeloma cell lines against the NCATS MIPE library collection: KMS12PE_JCRB cell viability assay (AID 1918972); also: nearly all actives have a fitted effect of over 30% in size; also: potency is read from the fitted curve at half-maximal effect
Method in brief: as §4

[13] = Quantitative High-Throughput drug screen in 47 multiple myeloma cell lines against the NCATS MIPE library collection: KMS20_JCRB cell viability assay (AID 1918973); also: nearly all actives have a fitted effect of over 45% in size; also: potency is read from the fitted curve at half-maximal effect
Method in brief: as §2

[14] = Quantitative High-Throughput drug screen in 47 multiple myeloma cell lines against the NCATS MIPE library collection: KHM11_PLB cell viability assay (AID 1918962); also: nearly all actives have a fitted effect of over 35% in size; also: potency is read from the fitted curve at half-maximal effect
Method in brief: as §1

[15] = Quantitative High-Throughput drug screen in 47 multiple myeloma cell lines against the NCATS MIPE library collection: H1112_PLB cell viability assay (AID 1918967; also: nearly all actives have a fitted effect of over 30% in size; also: potency is read from the fitted curve at half-maximal effect)
Method in brief: as §2

[16] = Quantitative High-Throughput drug screen in 47 multiple myeloma cell lines against the NCATS MIPE library collection: Karpas25_ECACC cell viability assay (AID 1918968; also: nearly all actives have a fitted effect of over 35% in size; also: potency is read from the fitted curve at half-maximal effect)
Method in brief: as §2

[17] = Quantitative High-Throughput drug screen in 47 multiple myeloma cell lines against the NCATS MIPE library collection: KMS27_JCRB cell viability assay (AID 1918970)
Method in brief: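 ATP-based viability (CellTiter-Glo luminescence) is measured in cells treated 48 h with approved and investigational drugs at 37 °C. Controls are DMSO-only wells for full viability and media-only wells for none.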

[18] = Quantitative High-Throughput drug screen in 47 multiple myeloma cell lines against the NCATS MIPE library collection: EJM_DSMZ cell viability assay (AID 1918926)
Method in brief: as §2

[19] = Quantitative High-Throughput drug screen in 47 multiple myeloma cell lines against the NCATS MIPE library collection: Karpas417_ECACC cell viability assay (AID 1918961); conditions: Karpas417 myeloma viability, CellTiter-Glo ATP luminescence, 48 h; viability (% of DMSO): at 45.8 µM (top of the series); also: potency is read from the fitted curve at half-maximal effect
Method in brief: as §4

Measured: Potency

CCOC(=O)C1=C(C)NC2=C(C(=O)CC(C)(C)C2)C1c1ccc(-c2ccccc2)cc1 (centres undefined)
active: [1] 20.9 µM | [2] 14.8 µM | [3] 23.5 µM | [4] 18.7 µM | [5] 23.5 µM

Cc1c(Cn2c(C)nc3c(C(=O)O)cc(N4CCOCC4)cc32)cccc1C(F)(F)F
active: [1] 5.9 µM | [2] 5.9 µM | [6] 14.8 µM | [9] 20.9 µM | [10] 9.35 µM | [11] 16.6 µM | [13] 0.0935 µM
inactive: [7] | [8] | [12]

CN(C)c1nc(Cc2ccc(NC(=O)c3ccc4ccccc4c3)cc2)nc(Cl)c1CC(=O)O
active: [17] 0.0526 µM | [12] 16.6 µM
not listed: [4] | [6] | [9] | [11] | [18] | [19]
inactive: all other assays above

CCCCc1nc2cc(C=CC(=O)NO)ccc2n1CCN(CC)CC
active: [1] 0.0833 µM | [2] 0.469 µM | [18] 1.32 µM | [3] 0.148 µM | [14] 1.48 µM | [4] 0.743 µM | [15] 1.87 µM | [16] 0.372 µM | [5] 0.059 µM | [13] 0.209 µM

CCOc1cc2ncc(C#N)c(Nc3ccc(F)c(Cl)c3)c2cc1NC(=O)C=CCN(C)C
active: [1] 7.43 µM | [2] 6.62 µM | [18] 5.9 µM | [3] 1.66 µM | [14] 20.9 µM | [10] 18.7 µM | [11] 0.526 µM | [4] 9.35 µM | [15] 5.26 µM | [16] 0.662 µM | [5] 5.26 µM | [13] 4.69 µM

COC(=O)Nc1nc2ccc(C(=O)c3ccc(F)cc3)cc2[nH]1
active: [1] 0.264 µM | [2] 0.418 µM | [6] 0.296 µM | [3] 0.418 µM | [7] 0.332 µM | [14] 0.264 µM | [10] 0.59 µM | [11] 0.418 µM | [4] 2.35 µM | [5] 0.833 µM

CC[C@@H]1C(=O)N(C)c2cnc(Nc3ccc(C(=O)NC4CCN(C)CC4)cc3OC)nc2N1C1CCCC1
active: [1] 0.0235 µM | [18] 3.72 µM | [6] 0.0833 µM | [3] 0.0372 µM | [7] 0.0296 µM | [9] 0.0235 µM | [19] 1.87 µM | [10] 0.0235 µM | [11] 0.0833 µM | [4] 7.43 µM | [16] 4.69 µM | [5] 0.0235 µM | [12] 1.66 µM | [13] 6.62 µM

Reference: PubChem BioAssay (NCATS)
